Results from PubChem BioAssay AID602143 (Vanderbilt Specialized Chemistry Center, 2011).
Calls of active or inactive are those of the source. Rule as the data show it: active = remaining activity below about 50%; inactive = the rest.

What follows are compounds tested against Phospholipase D2 (Homo sapiens) (UniProt O14939) (assay: PLD2 inhibitors in cells, cell-based, HEK293, single concentration (AID 602143;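 also: tested at 200 nM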)). Conditions: HEK293 cellular PLD2 activity, percent of control; active compounds read low.
Chain of Phospholipase D2 (Homo sapiens) (O14939 whole entry, looked up): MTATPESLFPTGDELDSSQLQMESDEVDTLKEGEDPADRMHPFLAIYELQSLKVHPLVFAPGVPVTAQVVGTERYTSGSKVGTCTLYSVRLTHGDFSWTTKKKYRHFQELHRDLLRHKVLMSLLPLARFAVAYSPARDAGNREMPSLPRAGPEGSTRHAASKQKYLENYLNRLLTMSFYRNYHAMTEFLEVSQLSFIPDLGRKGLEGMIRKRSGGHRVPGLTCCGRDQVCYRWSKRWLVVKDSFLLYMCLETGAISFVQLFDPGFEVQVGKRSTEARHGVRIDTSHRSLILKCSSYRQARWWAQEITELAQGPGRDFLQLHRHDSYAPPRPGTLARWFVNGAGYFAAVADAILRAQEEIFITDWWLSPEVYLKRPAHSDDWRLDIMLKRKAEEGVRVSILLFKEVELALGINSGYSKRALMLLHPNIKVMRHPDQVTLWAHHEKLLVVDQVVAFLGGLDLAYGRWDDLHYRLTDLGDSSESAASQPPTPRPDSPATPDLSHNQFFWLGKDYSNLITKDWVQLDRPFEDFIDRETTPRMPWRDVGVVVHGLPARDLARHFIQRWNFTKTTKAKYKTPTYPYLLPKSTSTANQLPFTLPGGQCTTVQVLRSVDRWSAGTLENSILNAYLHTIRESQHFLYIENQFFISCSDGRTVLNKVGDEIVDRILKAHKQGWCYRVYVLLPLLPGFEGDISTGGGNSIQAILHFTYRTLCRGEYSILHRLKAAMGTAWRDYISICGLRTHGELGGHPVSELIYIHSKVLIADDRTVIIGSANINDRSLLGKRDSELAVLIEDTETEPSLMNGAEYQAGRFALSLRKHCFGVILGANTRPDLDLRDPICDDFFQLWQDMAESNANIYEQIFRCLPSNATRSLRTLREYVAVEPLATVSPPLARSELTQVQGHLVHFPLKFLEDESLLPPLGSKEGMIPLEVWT
Chain of Phospholipase D2 (Homo sapiens) (O14939 whole entry, looked up): as above

Row | SMILES | remaining activity
1 | Cc1cccc(NC(=S)NCCN2CCC(n3c(=O)[nH]c4ccccc43)CC2)c1 | 113% (inactive)
2 | O=C(NCCN1CCC(n2c(=O)[nH]c3ccccc32)CC1)c1cnccn1 | 139% (inactive)
3 | C[C@@H](CN1CCC(n2c(=O)[nH]c3ccccc32)CC1)NC(=O)c1ccc[nH]1 | 39.9% (active)
4 | C[C@@H](CN1CCC2(CCc3ccccc32)CC1)NC(=O)c1cnc2ccccc2c1 | 108% (inactive)
